Measured values taken from PubChem BioAssay (Tox21).
Several values for one entry are separate records, joined by “and”; a condition that tells them apart may be missing. Equal values may be shown once. Inconclusive results are not listed. Entries that show only a call come without a potency. Some compounds were tested as several samples or in several runs, with calls that do not always agree. Activity calls are given as the source filed them. Unless noted, calls follow the shape of the dose curve; as a rule, active = well fitted curve in the direction sought with a large enough effect in the repeat runs; inconclusive = weak or mixed curves; inactive = no such curve, though single readings can be large; an effect the other way counts as inactive or inconclusive.

Legend:
[1] = biological target: Thyrotropin-releasing hormone receptor (Homo sapiens) (UniProt P34981); experiment: qHTS assay to identify small molecule agonists of the thyrotropin-releasing hormone receptor (TRHR) signaling pathway (AID 1346891; calls by dose curve;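 also: HEK293 cells expressing TRHR with calcium dye readout; series mostly up to about 58 µM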)
Chain of Thyrotropin-releasing hormone receptor (Homo sapiens) (P34981 whole entry, looked up): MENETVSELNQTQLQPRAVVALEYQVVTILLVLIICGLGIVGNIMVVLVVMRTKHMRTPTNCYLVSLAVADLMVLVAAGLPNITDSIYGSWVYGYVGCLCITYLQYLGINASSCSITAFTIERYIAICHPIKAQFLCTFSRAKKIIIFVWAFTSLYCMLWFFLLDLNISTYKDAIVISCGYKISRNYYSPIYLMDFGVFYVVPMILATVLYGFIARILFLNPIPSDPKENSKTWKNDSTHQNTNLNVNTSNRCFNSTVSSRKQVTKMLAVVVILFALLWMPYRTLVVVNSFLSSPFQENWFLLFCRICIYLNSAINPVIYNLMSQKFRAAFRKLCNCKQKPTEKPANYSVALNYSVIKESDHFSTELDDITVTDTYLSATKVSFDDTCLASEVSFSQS
Procedure, shortened: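 Cells: TRHR-Hek293, seeded and incubated 18 h. Dye loading: 2 h at 37 °C. Compound added from DMSO stock by pin tool. Read-out: kinetic calcium fluorescence over 3 min.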

[2] = Human pregnane X receptor (PXR) small molecule agonists, qHTS cell viability counter screen (AID 1346977); also: nearly all actives have a fitted effect of over 50% in size; also: potency is read from the fitted curve at half-maximal effect
Procedure, shortened: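 Cytotoxicity counter screen run in the same wells as the PXR luciferase assay, using PXR-Luc HepG2 cells in charcoal-stripped serum medium. Viability: CellTiter-Fluor fluorescence after 24hr compound treatment.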

[3] = Caspase-3/7 induction in HepG2 cells by small molecules, qHTS assay (AID 1346978); also: nearly all actives have a fitted effect of over 15% in size
Procedure, shortened: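 Wild-type HepG2 cells (2,000/well) were settled 5 h at 37 C, 5% CO2, then exposed to compounds in DMSO for 17 h. Caspase-3/7 activity was read by luminescence 30 min after adding Caspase-Glo 3/7 reagent at room temperature.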

[4] = Caspase-3/7 induction in CHO-K1 cells by small molecules, qHTS cell viability counter screen (AID 1346979); also: nearly all actives have a fitted effect of over 35% in size; also: potency is read from the fitted curve at half-maximal effect
Procedure, shortened: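 Cytotoxicity counter screen run in parallel with the caspase-3/7 assay: CHO-K1 cells, 16hr compound treatment at 37C, then CellTiter-Fluor for 1hr before fluorescence reading.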

[5] = Caspase-3/7 induction in CHO-K1 cells by small molecules, qHTS assay (AID 1346980); also: nearly all actives have a fitted effect of over 15% in size
Procedure, shortened: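 Wild-type cells were seeded at 1,500 per well and settled 5 hr at 37 C, 5% CO2, then exposed to DMSO-dissolved compounds for 17 hr. Caspase-Glo 3/7 reagent was added, and luminescence was read after 30min at room temperature.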

[6] = Caspase-3/7 induction in HepG2 cells by small molecules, qHTS cell viability counter screen (AID 1346981); also: nearly all actives have a fitted effect of over 30% in size; also: potency is read from the fitted curve at half-maximal effect
Procedure, shortened: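 In this quantitative HTS counter screen, compounds delivered in DMSO were left on unmodified HepG2 cells for 16 hr at 37 C. Viability was then determined fluorometrically with CellTiter-Fluor, in parallel with caspase-3/7 induction in the same wells.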

[7] = biological target: Voltage-gated inwardly rectifying potassium channel KCNH2 (Homo sapiens) (UniProt Q12809); experiment: Human Ether-a-go-go-Related Gene (hERG) channel small molecule antagonists: fluorescence cell-based qHTS assay (AID 1671200);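 also: hERG-expressing U2OS cells given a thallium stimulus after FluxOR II dye loading; series mostly up to about 77 µM; nearly all actives have a fitted effect of over 50% in size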
Chain of Voltage-gated inwardly rectifying potassium channel KCNH2 (Homo sapiens) (Q12809 whole entry, looked up): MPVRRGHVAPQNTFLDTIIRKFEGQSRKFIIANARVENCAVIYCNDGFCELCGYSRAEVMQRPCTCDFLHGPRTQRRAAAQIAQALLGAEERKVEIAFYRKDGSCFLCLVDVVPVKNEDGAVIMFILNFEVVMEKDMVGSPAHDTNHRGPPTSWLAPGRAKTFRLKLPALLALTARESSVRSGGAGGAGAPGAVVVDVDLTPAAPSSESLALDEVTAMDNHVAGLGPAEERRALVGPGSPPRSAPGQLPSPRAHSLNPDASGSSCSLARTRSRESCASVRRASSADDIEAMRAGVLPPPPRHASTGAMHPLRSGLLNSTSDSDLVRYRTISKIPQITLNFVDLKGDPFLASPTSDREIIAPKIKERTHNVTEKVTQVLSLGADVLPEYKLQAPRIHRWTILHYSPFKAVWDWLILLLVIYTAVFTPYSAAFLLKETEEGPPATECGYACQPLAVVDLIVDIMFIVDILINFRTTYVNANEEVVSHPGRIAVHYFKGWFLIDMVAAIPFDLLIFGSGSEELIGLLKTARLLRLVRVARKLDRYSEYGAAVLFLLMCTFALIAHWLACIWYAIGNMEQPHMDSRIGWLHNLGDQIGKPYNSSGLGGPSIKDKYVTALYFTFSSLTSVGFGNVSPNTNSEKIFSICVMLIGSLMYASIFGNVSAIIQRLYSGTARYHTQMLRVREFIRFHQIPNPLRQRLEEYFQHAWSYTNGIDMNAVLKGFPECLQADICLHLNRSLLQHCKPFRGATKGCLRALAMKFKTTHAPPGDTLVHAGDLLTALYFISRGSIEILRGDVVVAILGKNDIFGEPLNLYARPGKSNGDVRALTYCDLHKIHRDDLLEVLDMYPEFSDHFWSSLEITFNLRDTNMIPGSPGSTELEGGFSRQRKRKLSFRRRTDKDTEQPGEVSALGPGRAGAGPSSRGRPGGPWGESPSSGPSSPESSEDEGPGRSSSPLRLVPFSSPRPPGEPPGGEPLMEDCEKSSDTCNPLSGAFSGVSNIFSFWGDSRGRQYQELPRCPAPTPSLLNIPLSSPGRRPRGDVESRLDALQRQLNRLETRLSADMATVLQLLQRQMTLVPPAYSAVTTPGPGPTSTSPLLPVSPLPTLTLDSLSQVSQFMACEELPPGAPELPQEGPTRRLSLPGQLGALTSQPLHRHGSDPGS
Procedure, shortened: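 Fluorescence at 540 nm emission (480 nm excitation) was recorded kinetically for 2 min at 1-second intervals once the thallium-containing stimulus reached cells previously loaded with FluxOR II dye.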

[8] = biological target: Nuclear receptor subfamily 1 group I member 2 (Homo sapiens) (UniProt O75469); experiment: Human pregnane X receptor (PXR) small molecule agonists, qHTS assay (AID 1346982); also: nearly all actives have a fitted effect of over 35% in size; also: potency is read from the fitted curve at half-maximal effect
Chain of Nuclear receptor subfamily 1 group I member 2 (Homo sapiens) (O75469 whole entry, looked up): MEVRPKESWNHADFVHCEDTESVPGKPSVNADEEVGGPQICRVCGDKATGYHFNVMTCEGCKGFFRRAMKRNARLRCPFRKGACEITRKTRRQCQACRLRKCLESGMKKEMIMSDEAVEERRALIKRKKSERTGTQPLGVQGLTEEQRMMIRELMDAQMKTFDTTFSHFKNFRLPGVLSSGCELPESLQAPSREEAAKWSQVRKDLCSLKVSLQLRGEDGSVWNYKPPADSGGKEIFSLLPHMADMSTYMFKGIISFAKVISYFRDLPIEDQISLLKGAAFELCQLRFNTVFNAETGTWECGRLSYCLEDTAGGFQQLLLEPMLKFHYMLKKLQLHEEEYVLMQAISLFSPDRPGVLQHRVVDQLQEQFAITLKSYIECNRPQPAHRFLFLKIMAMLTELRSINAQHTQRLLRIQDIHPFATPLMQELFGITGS
Procedure, shortened: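 Reporter HepG2 cells expressing PXR-Luc are cultured in charcoal-stripped FBS (5%), treated with compounds for 24 hr at 37 C, and assayed by ONE-Glo luminescence after 30 min at room temperature.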

[9] = biological target: Cytochrome P450 2D6 (Homo sapiens) (UniProt P10635); experiment: Cytochrome P450 Family 2 Subfamily D Member 6 (CYP2D6) small molecule antagonists: luciferase reporter qHTS assay (AID 1671196); also: nearly all actives have a fitted effect of over 50% in size; also: potency is read from the fitted curve at half-maximal effect
Chain of Cytochrome P450 2D6 (Homo sapiens) (P10635 whole entry, looked up): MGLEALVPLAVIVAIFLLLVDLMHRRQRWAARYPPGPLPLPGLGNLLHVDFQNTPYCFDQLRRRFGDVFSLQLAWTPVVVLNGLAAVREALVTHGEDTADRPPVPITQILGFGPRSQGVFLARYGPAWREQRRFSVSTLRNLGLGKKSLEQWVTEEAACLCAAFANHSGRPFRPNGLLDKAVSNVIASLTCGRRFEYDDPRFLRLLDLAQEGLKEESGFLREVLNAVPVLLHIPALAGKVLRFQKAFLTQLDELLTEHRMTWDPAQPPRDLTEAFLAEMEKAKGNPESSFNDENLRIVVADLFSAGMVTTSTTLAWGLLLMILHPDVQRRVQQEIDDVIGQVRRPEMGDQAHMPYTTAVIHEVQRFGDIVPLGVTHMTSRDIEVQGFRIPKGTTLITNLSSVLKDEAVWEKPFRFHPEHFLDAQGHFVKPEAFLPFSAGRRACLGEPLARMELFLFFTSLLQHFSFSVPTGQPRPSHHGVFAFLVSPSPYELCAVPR
Procedure, shortened: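 Test chemicals meet CYP2D6 plus proluciferin substrate (10 min, RT); NADPH regenerating solution then drives turnover for 1 h. Detection reagent halts the reaction; luminescence measured after 20 min.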

[10] = biological target: Cytochrome P450 2C19 (Homo sapiens) (UniProt P33261); experiment: Cytochrome P450 Family 2 Subfamily C Member 19 (CYP2C19) small molecule antagonists: luciferase reporter qHTS assay (AID 1671197); also: nearly all actives have a fitted effect of over 65% in size; also: potency is read from the fitted curve at half-maximal effect
Chain of Cytochrome P450 2C19 (Homo sapiens) (P33261 whole entry, looked up): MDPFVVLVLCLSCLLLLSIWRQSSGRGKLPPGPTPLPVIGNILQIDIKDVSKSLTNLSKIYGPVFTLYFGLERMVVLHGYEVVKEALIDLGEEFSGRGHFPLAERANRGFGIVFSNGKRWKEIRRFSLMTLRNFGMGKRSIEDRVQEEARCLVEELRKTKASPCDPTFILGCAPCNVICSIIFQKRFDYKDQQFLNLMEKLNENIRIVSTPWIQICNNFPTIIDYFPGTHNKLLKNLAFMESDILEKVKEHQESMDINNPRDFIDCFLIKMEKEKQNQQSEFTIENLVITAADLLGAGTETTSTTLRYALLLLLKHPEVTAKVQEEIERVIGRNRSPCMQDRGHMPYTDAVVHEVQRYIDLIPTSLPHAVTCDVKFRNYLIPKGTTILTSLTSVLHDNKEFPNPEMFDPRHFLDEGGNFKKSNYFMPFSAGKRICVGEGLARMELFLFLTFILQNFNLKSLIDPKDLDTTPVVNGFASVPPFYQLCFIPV
Procedure, shortened: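 Quantitative high-throughput screen of the Tox21 library using CYP2C19 with proluciferin substrate. Reaction: NADPH regeneration, 37C, 1 h, after 10 min compound preincubation at room temperature. Readout: luminescence.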

[11] = biological target: Cytochrome P450 2C9 (Homo sapiens) (UniProt P11712); experiment: Cytochrome P450 Family 2 Subfamily C Member 9 (CYP2C9) small molecule antagonists: luciferase reporter qHTS assay (AID 1671198); also: nearly all actives have a fitted effect of over 50% in size; also: potency is read from the fitted curve at half-maximal effect
Chain of Cytochrome P450 2C9 (Homo sapiens) (P11712 whole entry, looked up): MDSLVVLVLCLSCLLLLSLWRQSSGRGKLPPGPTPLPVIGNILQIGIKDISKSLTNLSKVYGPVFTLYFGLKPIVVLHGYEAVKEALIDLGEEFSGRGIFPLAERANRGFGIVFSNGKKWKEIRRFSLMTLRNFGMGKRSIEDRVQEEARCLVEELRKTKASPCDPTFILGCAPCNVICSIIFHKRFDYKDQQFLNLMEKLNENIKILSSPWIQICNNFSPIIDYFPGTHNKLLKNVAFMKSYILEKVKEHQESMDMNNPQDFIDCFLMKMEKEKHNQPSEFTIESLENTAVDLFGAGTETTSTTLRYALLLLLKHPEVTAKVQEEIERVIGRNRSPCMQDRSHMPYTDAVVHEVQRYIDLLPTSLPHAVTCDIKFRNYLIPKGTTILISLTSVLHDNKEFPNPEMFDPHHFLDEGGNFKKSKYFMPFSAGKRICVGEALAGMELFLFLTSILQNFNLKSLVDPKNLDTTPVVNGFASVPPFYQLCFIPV
Procedure, shortened: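 CYP2C9 activity was measured with a P450-Glo proluciferin substrate. Enzyme–substrate mix was held with compound for 10 min at room temperature, then NADPH regeneration solution was added for 1 h at 37C. Luciferin product was read as luminescence.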

[12] = biological target: Cytochrome P450 1A2 (Homo sapiens) (UniProt P05177); experiment: Cytochrome P450 Family 1 Subfamily A Member 2 (CYP1A2) small molecule antagonists: luciferase reporter qHTS assay (AID 1671199); also: nearly all actives have a fitted effect of over 50% in size; also: potency is read from the fitted curve at half-maximal effect
Chain of Cytochrome P450 1A2 (Homo sapiens) (P05177 whole entry, looked up): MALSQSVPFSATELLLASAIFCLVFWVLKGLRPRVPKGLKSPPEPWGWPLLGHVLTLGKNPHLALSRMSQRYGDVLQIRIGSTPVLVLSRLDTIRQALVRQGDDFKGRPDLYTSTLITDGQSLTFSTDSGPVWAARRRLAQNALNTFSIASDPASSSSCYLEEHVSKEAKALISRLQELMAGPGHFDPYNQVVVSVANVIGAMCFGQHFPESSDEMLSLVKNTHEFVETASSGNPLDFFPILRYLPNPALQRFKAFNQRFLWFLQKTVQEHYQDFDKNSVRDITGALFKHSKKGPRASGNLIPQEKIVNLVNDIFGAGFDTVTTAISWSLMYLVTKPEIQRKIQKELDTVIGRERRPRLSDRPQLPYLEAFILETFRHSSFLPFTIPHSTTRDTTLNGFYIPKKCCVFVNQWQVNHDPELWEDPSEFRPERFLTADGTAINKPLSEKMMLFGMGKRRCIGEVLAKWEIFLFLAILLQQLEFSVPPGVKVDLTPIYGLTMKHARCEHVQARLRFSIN
Procedure, shortened: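 Steps: enzyme-substrate mix dispensed; test compounds and furafylline control pinned in; 10 min room temperature; NADPH regeneration solution added, 1 h; reaction stopped with luciferin detection reagent; luminescence read after 20 min.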

[13] = biological target: Nuclear receptor subfamily 1 group I member 2 (Rattus norvegicus) (UniProt Q9R1A7); experiment: Rat pregnane X receptor (rPXR) activation by small molecules, qHTS assay (AID 1346983); details: rPXR luciferase reporter cells, One-Glo luminescence, 24 h; max activation: stronger effect = higher value; also: nearly all actives have a fitted effect of over 20% in size
Chain of Nuclear receptor subfamily 1 group I member 2 (Rattus norvegicus) (Q9R1A7 whole entry, looked up): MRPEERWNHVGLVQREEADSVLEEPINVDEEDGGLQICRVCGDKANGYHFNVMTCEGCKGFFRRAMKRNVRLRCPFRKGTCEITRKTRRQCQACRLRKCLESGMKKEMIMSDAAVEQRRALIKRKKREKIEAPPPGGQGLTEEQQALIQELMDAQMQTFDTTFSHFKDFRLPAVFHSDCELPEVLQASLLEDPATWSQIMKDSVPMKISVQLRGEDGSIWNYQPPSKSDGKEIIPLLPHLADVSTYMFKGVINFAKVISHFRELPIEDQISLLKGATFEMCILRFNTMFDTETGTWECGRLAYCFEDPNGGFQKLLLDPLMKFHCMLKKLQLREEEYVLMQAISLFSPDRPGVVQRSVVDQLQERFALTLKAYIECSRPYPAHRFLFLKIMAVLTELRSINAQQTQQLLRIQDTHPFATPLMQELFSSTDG
Procedure, shortened: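 Cell-based rPXR luciferase reporter assay, 2,000 cells per well, rested 5hr at 37 C before compound addition in DMSO, then 24 hr at 37 C. One-Glo reagent was added and luminescence read after 30 min at room temperature.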

[14] = biological target: Nuclear receptor subfamily 1 group I member 2 (Homo sapiens) (UniProt O75469); experiment: Human pregnane X receptor (PXR) activation by small molecules, qHTS assay (AID 1346985); also: nearly all actives have a fitted effect of over 40% in size; also: potency is read from the fitted curve at half-maximal effect
Procedure, shortened: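 DPX-2 cells (HepG2 co-transfected with a PXR response element and a CYP3A4-promoter luciferase construct) were seeded at 2,000 per well, rested 5 hr at 37C, then exposed to DMSO-dissolved compounds for 24 hr. Activation was read as luciferase luminescence.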

[15] = biological target: Cytochrome P450 3A4 (Homo sapiens) (UniProt P08684); experiment: Cytochrome P450 Family 3 Subfamily A Member 4 (CYP3A4) small molecule antagonists: luciferase reporter qHTS assay (AID 1671201); also: nearly all actives have a fitted effect of over 50% in size; also: potency is read from the fitted curve at half-maximal effect
Chain of Cytochrome P450 3A4 (Homo sapiens) (P08684 whole entry, looked up): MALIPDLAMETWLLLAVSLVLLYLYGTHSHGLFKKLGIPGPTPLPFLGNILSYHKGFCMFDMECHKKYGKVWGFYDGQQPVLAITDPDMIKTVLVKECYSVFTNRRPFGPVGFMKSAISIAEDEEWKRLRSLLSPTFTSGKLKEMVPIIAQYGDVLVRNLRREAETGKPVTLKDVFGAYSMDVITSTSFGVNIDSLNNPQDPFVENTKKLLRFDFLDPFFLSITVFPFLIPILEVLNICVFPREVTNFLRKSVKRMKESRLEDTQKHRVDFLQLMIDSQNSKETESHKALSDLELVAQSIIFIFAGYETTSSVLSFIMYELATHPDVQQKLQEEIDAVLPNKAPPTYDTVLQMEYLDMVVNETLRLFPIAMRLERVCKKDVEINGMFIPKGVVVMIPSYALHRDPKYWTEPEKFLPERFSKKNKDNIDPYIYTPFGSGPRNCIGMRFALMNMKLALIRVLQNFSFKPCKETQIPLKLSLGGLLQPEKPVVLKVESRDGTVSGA
Procedure, shortened: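 qHTS, 1536-well. CYP3A4 + proluciferin substrate, cpd 10 min RT → NADPH regen 1 h RT → detection reagent 20 min → luminescence (RLU). Ketoconazole positive control.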

| Compound | Potency [1] | Potency [2] | Potency [3] | Potency [4] | outcome [5] | Potency [6] | Potency [7] | Potency [8] | Potency [9] | Potency [10] | Potency [11] | Potency [12] | max activation [13] | Potency [14] | Potency [15] |
| --- | --- | --- | --- | --- | --- | --- | --- | --- | --- | --- | --- | --- | --- | --- | --- |
| NC(=O)NO | inactive | inactive | inactive | inactive | inactive | inactive | inactive | – | – | – | – | – | – | – | – |
| CC(C)=CCC/C(C)=C/CO | – | inactive | inactive | inactive | inactive | inactive | – | – | – | – | – | – | – | – | – |
| O=c1c(-c2ccc(O)cc2)coc2cc(O)cc(O)c12 | – | inactive | inactive | 60.1 µM (active) and 48.6 µM (active) | inactive | inactive | inactive | 47.7 µM (active) and 30.6 µM (active) and 29.8 µM (active) | inactive | 55.5 µM (active) and 89.4 µM (active) | 55.5 µM (active) and 71 µM (active) and inactive | 19.7 µM (active) and 39.9 µM (active) | – | – | – |
| C#C[C@]1(O)CC[C@H]2[C@@H]3CCC4=CC(=O)CC[C@@H]4[C@H]3CC[C@@]21CC | – | inactive | inactive | inactive and 54.5 µM (active) | inactive | inactive | – | 8.65 µM (active) and 54.5 µM (active) and 24.3 µM (active) | inactive | 2.83 µM (active) and 5.64 µM (active) and 2.45 µM (active) | – | inactive | -1.1% (inactive) | inactive | – |
| CCc1cc(C(N)=S)ccn1 | inactive | inactive | inactive | inactive | inactive | inactive | inactive | – | – | – | – | – | – | – | – |
| COc1cc2c(c(OC)c1OC)-c1ccc(OC)c(=O)cc1[C@@H](NC(C)=O)CC2 | – | inactive | inactive | 381 nM (active) and 43.3 nM (active) and 298 nM (active) | inactive | inactive | – | 2.14 µM (active) and 5.4 nM (active) | inactive | inactive | inactive | – | – | – | – |
| OC[C@@H](O)[C@@H](O)[C@H](O)[C@H](O)CO | – | inactive | inactive | inactive | inactive | inactive | inactive | inactive | inactive | inactive | inactive and 89.4 µM (active) | inactive | -0.524% (inactive) | inactive | inactive |
| Cc1ccc(O)c(-n2nc3ccccc3n2)c1 | – | inactive | inactive | inactive | inactive | inactive | inactive | 27.1 µM (active) and 27.3 µM (active) and 23.7 µM (active) | 31.5 µM (active) and 35.6 µM (active) and 30.9 µM (active) | 7.05 µM (active) and 10 µM (active) | 8.87 µM (active) and 7.1 µM (active) and 8.71 µM (active) | 2.23 µM (active) and 1.42 µM (active) and 2.57 µM (active) | -1.88% (inactive) | 14.1 µM (active) | 22.3 µM (active) and 25.2 µM (active) |
| Cn1cnc2c1c(=O)[nH]c(=O)n2C | inactive | inactive | inactive | inactive | inactive | inactive | inactive | – | – | – | – | – | – | – | – |
| O=[N+]([O-])c1ccc(O)cc1 | – | 44.7 µM (active) and 48.6 µM (active) | inactive | 56.6 µM (active) and 54.5 µM (active) and 48.6 µM (active) | inactive | 56.6 µM (active) and 61.1 µM (active) and 54.5 µM (active) | – | inactive | inactive | 33 µM (active) | inactive | 20.8 µM (active) and inactive | – | – | 5.86 µM (active) and inactive |
| NC(N)=NC(N)=NCCc1ccccc1 | – | – | inactive | inactive | inactive | inactive | inactive | inactive | 5 µM (active) and 10 µM (active) and 8.71 µM (active) | inactive | – | – | -11.7% (inactive) and -9.14% (inactive) | inactive | inactive |
| O=C1CCCCCN1 | – | 7.08 µM (active) and inactive | inactive | 1.73 µM (active) and inactive | inactive | inactive | – | inactive | inactive | 40 µM (active) and inactive | inactive | inactive | – | – | inactive |
| Cc1c(N(C)C)c(=O)n(-c2ccccc2)n1C | – | inactive | inactive | inactive | inactive | inactive | – | 55.4 µM (active) and inactive | inactive | 32.2 µM (active) and inactive | inactive | 25.6 µM (active) | – | – | inactive |
| CCCCOC(=O)CCCCCCCCC(=O)OCCCC | – | inactive | inactive | inactive | inactive | inactive | – | inactive | inactive | inactive | 28.3 µM (active) | inactive | – | – | inactive |
| CC(O)COc1ccccc1 (centres undefined) | – | inactive | inactive | inactive | inactive | inactive | inactive | inactive | inactive | inactive | inactive | inactive | -1.1% (inactive) | inactive | inactive |
| CCCCC/C(C=O)=C\c1ccccc1 | – | inactive | inactive | inactive | inactive | inactive | – | inactive | 63.4 µM (active) and inactive | 35.6 µM (active) and 39.9 µM (active) and inactive | 39.9 µM (active) | 28.3 µM (active) and 35.6 µM (active) and 5.49 µM (active) | -0.992% (inactive) | inactive | inactive |
| C[C@]12CC[C@@H]3c4ccc(O)cc4C[C@@H](CCCCCCCCCS(=O)CCCC(F)(F)C(F)(F)F)[C@H]3[C@@H]1CC[C@@H]2O (some centres undefined) | inactive | inactive | inactive | – | inactive | inactive | – | – | inactive | 7.1 µM (active) and 10.5 µM (active) and 6.92 µM (active) | 2.83 µM (active) and 3.32 µM (active) and 2.75 µM (active) | inactive | – | – | 2 µM (active) and 1.86 µM (active) and 1.55 µM (active) |
| C[C@]12CC[C@@H]3c4ccc(O)cc4CC[C@H]3[C@@H]1CCC2=O | inactive | inactive | inactive | inactive | inactive | inactive | inactive | – | – | – | – | – | – | – | – |
